From the supplement of paper PMC13392028

System: PvIESI-1 RRM domain (Plasmodium vivax PVP01_0939900 aa 896-1203, GST fusion)
Experiment: RBNS R-value (6-mer enrichment in protein-bound RNA vs input library) (ratio); higher = stronger binding preference; the methods of the paper give 50 / 100 / 500 nM protein instead
Protocol: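 RNA Bind-n-Seq: recombinant GST-tagged IESI-1 RRM domain was incubated at room temperature with a random 40-nt in vitro transcribed RNA library at 250, 500 or 1000 nM protein. Bound RNA was pulled down on glutathione beads and sequenced. R-value is the enrichment of each 6-mer in the bound RNA relative to the input library. Each 6-mer sits inside the random 40-mer context, not as an isolated oligo. Values are replicate 1 only.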

Sequence	RBNS R-value (protein concentration: 250 nM)	RBNS R-value (protein concentration: 500 nM)	RBNS R-value (protein concentration: 1000 nM)
GCCCGA	1.45	1.67	1.67
GCUGAU	2.62	2.82	2.68
AAUGAU	3.66	3.89	3.94
GUGAUG	3.26	3.57	3.34
CGAUGA	2.37	2.7	2.6
CCUGAU	3.03	3.36	3.13
UAUGAU	3.09	3.27	3.27
GACACC	1.46	1.66	1.69
UGAUAU	2.45	2.79	2.9
UUGAUU	4.5	4.73	4.43
AUGAUG	5.14	5.26	5.02
CCCGAG	1.41	1.72	1.72
CUUGAU	3.23	3.65	3.49
ACUGAU	2.99	3.2	3.11
